In PubChem BioAssay AID651820 (National Center for Advancing Translational Sciences (NCATS), 2012):
Several values for one entry are separate records, joined by “and”; a condition that tells them apart may be missing. Equal entries are not always repeated. About 12,000 (3.5%) of roughly 340,000 compounds were called active. Roughly 18% stayed inconclusive and do not appear here. This is one part of a sample in which actives are shown more often than they occur. Some compounds were tested as several samples or in several runs, with calls that do not always agree. Unmarked numbers belong to inactive results. The call rests on the fitted dose curve; in most records, active means well fitted inhibition curve with a large enough effect; inconclusive means small, poorly fitted or top-dose-only effect, or another doubt; inactive means no such curve, though single readings can be large or run the other way.

Assay: qHTS Assay for Inhibitors of Hepatitis C Virus (HCV)
Conditions: Huh7.5.1 HCVcc-Cre infection, luciferase reporter, 44 h; series mostly up to 41.8 µM; activity change, negative = inhibition: at the top concentration
Method in brief: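 Antiviral activity was scored by luciferase reporter output from cells infected with HCVcc-Cre (~0.5 moi) in presence of compound, 44 h infection period, cells seeded 1,000/well 4 h prior.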
On the % scale 0 is the no-effect control and ±100 the full control effect; potency means the concentration at half of the fitted maximal effect.

| SMILES | activity change, negative = inhibition | Potency |
| --- | --- | --- |
| COc1ccc2nc3n(c(=O)c2c1)-c1cc(C)ccc1C(=O)NC3Cc1ccc(O)cc1 (configuration not stated) | 15.7% | – |
| O=C1CC(c2ccccc2)C(=O)N2C(=O)CC(c3ccccc3)C(=O)N12 (configuration not stated) | 17.1% | – |
| Cc1ccc(Nc2nc(-c3sc(NC(=O)c4ccccc4)nc3C)cs2)cc1 | -15.4% | – |
| Cn1c(Nc2cccc(Cl)c2)nc2ccccc21 | -15.3% | – |
| N/C(=N\OC(=O)CCc1ccccc1)c1cccnc1 | -0.933% | – |
| O=C1c2ccccc2C(=O)C1C(=O)C1CC1 | 0.357% | – |
| C/C(=N\NC(=O)Cc1ccc(Cl)cc1)c1ccccn1 | – | 7.08 µM (active) |
| Cc1c(NC(=O)CSc2nnc(-c3cccnc3)n2N)c(=O)n(-c2ccccc2)n1C | 26.7% | – |
| COc1ccc(Nc2cc(Cl)ccc2C(=O)O)cn1 | 7.73% | – |
| Cn1c(SCC(=O)Nc2ccc(N3CCOCC3)cc2)nnc1C(F)(F)F | -2.32% | – |
| COc1cc2c(-c3ccc4c(c3)OCO4)c(-c3ccsc3)oc(=O)c2cc1OC | -6.43% [at 8.37 µM] | – |
| CNC(=O)c1ccsc1NC(=O)c1ccc(S(=O)(=O)N2CCOCC2)cc1 | -5.81% | – |
| CSc1nsc(SCC(=O)Nc2cc(C(=O)O)ccc2C)n1 | 28.5% | – |
| O=C(Nc1ccccc1Cl)Nn1cnnc1 | 22.4% | – |
| CCC(=O)c1cn(CCOc2ccccc2OC)c2ccccc12 | – | 8.91 µM (active) |
| O=C(CSc1ccccc1)Nc1cccc(S(=O)(=O)N2CCOCC2)c1 | -12.6% | – |
| CCn1c(Cc2ccccc2)nnc1SCc1nc2ccccc2c(=O)[nH]1 | 1.37% | – |
| COc1ccc(S(=O)(=O)N2CCc3ccccc32)cc1C(=O)Nc1cc(S(C)(=O)=O)ccc1Cl | -5.31% | – |
| O=C(NCc1ccccc1)C1=C[C@@H](c2ccccc2)C[C@@H](OCCCCO)O1 | 6.06% | – |
| Cc1noc(C)c1COc1ccc(C(=O)NCCOc2ccccc2)cc1 | -6.84% | – |
| CC(=O)c1ccc(S(=O)(=O)Nc2ccc(-c3ccc4nncn4n3)cc2)cc1 | 6.1% | – |
| COc1cccc2sc(N(CCCN(C)C)C(=O)C(c3ccccc3)c3ccccc3)nc12 | – | 12.6 µM (active) |
| Cc1ccc(Nc2nc(N)nc(CN3CCN(Cc4ccccc4)CC3)n2)cc1Cl | -23.6% | – |
| CC(C)(CNC(=O)CNC(=O)C1CCCCC1)N1CCOCC1 | 7.89% | – |
| Cc1ccc(NC(=O)CN(C)CC(=O)Nc2cccc(F)c2)cc1[N+](=O)[O-] | – | 5.62 µM (active) |
| COc1ccc(C(C(=O)NC2CCCCC2)N(C(=O)c2snc(C(N)=O)c2N)c2ccccc2OC)cc1 (configuration not stated) | 0.443% | – |

| SMILES | activity change, negative = inhibition | Potency |
| --- | --- | --- |
| O=C(c1cnccn1)N1CCN(S(=O)(=O)c2cccc(Cl)c2)CC1 | 5.65% | – |
| COc1cccc(C(=O)N2CCC(n3nccc3NC(=O)C3CCOC3)CC2)c1 (configuration not stated) | 16.5% | – |
| O=c1[nH]c(CCl)nc2cc(-c3ccc(Cl)cc3)sc12 | – | 6.31 µM (active) |
| CCOC(=O)[C@H]1[C@H]2COc3ccc(C)cc3[C@@H]2N2C(=O)CN(Cc3ccc(F)cc3)C(=O)[C@@]12C | -18.6% | – |
| Nc1ccccc1Sc1ccc(C(F)(F)F)cc1[N+](=O)[O-] | -1.94% | – |
| CCCCn1c(N)c(N(CC(C)C)C(=O)CN(C)S(=O)(=O)c2ccc(F)cc2)c(=O)[nH]c1=O | – | inactive |
| COc1ccc(NC(=O)CCNC(=O)Cn2cnc3sc4c(c3c2=O)CCCC4)cc1OC | 13.8% | – |
| CC1CC(=NNC(=O)C2COc3ccccc3O2)CC(C)(C)C1 (configuration not stated) | -16.6% | – |
| S=C(NCC1CCCO1)N1CCN(c2ccc(Cl)c(Cl)c2)CC1 (configuration not stated) | – | 10 µM (active) |
| CSc1ncccc1C(=O)Nc1ccc2c(c1)OCO2 | 3.31% | – |
| COc1cccc(CNC(=O)CN2C(=O)NC(Cc3ccccc3)(c3ccccc3)C2=O)c1 (configuration not stated) | 6.36% | – |
| Cc1sc2nc(CSCC(=O)NC3CCCCC3)[nH]c(=O)c2c1C | 6.44% | – |
| Cc1ccc(C(=O)NCC(=O)NC2CC2)cc1 | 15.4% | – |
| CCOC(=O)C1(CCOc2ccccc2)CCN(Cc2cc(OC)c(O)cc2Cl)CC1 | – | 11.2 µM (active) |
| COc1cc(OC)cc(C(=O)NC(C(=O)N2CCC2)C(C)C)c1 (configuration not stated) | -12.1% | – |
| Cc1nc2sc(C(=O)c3ccccc3)c(N)c2c2c1CCCC2 | – | 25.1 µM (active) |
| Cc1nn2c(NCCN(C)C)c3c(nc2c1-c1ccccc1)CCC3 | – | 12.6 µM (active) |
| CON(C)S(=O)(=O)c1ccc2c(c1)NC(=O)C1CCCN21 (configuration not stated) | – | 8.91 µM (active) |
| Cc1sc2ncnc(N3CCC(C(=O)Nc4nc5ccc(Cl)cc5s4)CC3)c2c1C | 0.865% | – |
| COc1cc(/C=C/C(=O)Nc2ccc(OC)c(S(=O)(=O)N3CCOCC3)c2)ccc1OCC#N | – | 7.08 µM (active) |
| COC(=O)C1=C(C)N(Cc2ccccc2)C(=NCCCOC(C)C)N[C@H]1c1ccccc1 | -16.6% | – |
| COc1ccc(C(=O)Nc2ccc(NC(=O)C(C)C)nc2)cc1 | -18.4% | – |
| COc1ccccc1C(=O)COC(=O)COc1ccc(C#N)cc1 | 12.2% | – |
| NC(=O)NC(CC(=O)NNC(=O)c1ccccn1)c1ccc(Cl)cc1 (configuration not stated) | 0.701% | – |
| Cc1ccc(NC(=O)c2cccc(S(=O)(=O)N3CCCc4ccccc43)c2)nc1 | – | 10 µM (active) |
| Cc1cc(C(=O)OCC(=O)N2C(C)CCCC2C)c2ccccc2n1 (configuration not stated) | -14.7% | – |

| SMILES | activity change, negative = inhibition | Potency |
| --- | --- | --- |
| CC(CN1CCCCC1)OC(=O)c1ccccc1Cl (configuration not stated) | 5.79% | – |
| COc1cccc(CNC(=O)COC(=O)CN2C(=O)NC3(CCCCC3C)C2=O)c1 (configuration not stated) | -8.27% | – |
| N#CCCN(C(=O)COC(=O)c1ccc(S(=O)(=O)N2CCCCCC2)cc1)c1ccccc1 | -2.62% | – |
| CCOC(=O)C1(Cc2cccc(OC)c2)CCN(C(C)COC)CC1 (configuration not stated) | 10.8% | – |
| CCCCCCSc1ccc([C@@H]2[C@H]3C(=O)N(CC)C(=O)[C@H]3[C@]3(C(=O)OC)CCCCN23)cc1 | -3.35% | – |
| O=C(CNC(=O)c1ccco1)NNC(=O)c1ccc(Br)cc1 | 20.7% | – |
| Cc1cc(N2CCCC2)n2nc(C)c(-c3ccccc3)c2n1 | 5.02% | – |
| O=C(C[C@@H]1C/C=C\CCC(=O)OC[C@@H]2CCCN2C1=O)NCCO | 25.9% | – |
| Cc1c(C(=O)Nc2ccccn2)oc2ccc(Br)cc12 | -2.03% | – |
| CCc1ccccc1NC(=O)CN(C)C(=O)c1cc(C2CC2)nn1-c1ccccc1 | -18.9% | – |
| CCCCn1c(N)c(N(CCC(C)C)C(=O)c2ccc(COc3ccccc3)o2)c(=O)[nH]c1=O | -10.5% | – |
| Cc1cc(C)n2nc(C(=O)OCC(=O)N(CCC#N)c3ccc(F)cc3)nc2n1 | 24.9% | – |
| CCN1CCN(CCNC(=O)c2ccc(/C=C3/Sc4ccccc4N(Cc4cccc(C)c4)C3=O)cc2)CC1 | – | 8.91 µM (active) |
| CCOc1ccccc1C(=O)NCCCn1ccnc1 | 31.5% | – |
| O=c1nc(NO)ccn1C1CCCO1 (configuration not stated) | 12.9% | – |
| CCC(C)NC(=O)c1ccc(NC(=O)CC2SC(N3CCCCC3)=NC2=O)cc1 (configuration not stated) | 8.14% | – |
| O=C(N/N=C/c1cc(Br)c(O)c([N+](=O)[O-])c1)C(O)(c1ccccc1)c1ccccc1 | 1.49% | – |
| Cc1ccc(SCC(=O)c2cc(C)c(OC(=S)N(C)C)c(C)c2)cc1 | – | 11.2 µM (active) |
| COc1ccc(-n2nc(C(=O)NCC(=O)N3CCCCCC3)c3ccccc3c2=O)cc1Cl | – | 11.2 µM (active) |
| Cc1cc2nc(-c3ccc(NC(=O)c4cccnc4)cc3)oc2cc1C | -25.6% | – |
| COc1ccccc1C(=O)c1ccccc1C(=O)c1ccccc1 | -3.41% | – |
| CC/C(=C\c1ccc(Cl)cc1)c1ccncc1 | 7.6% | – |
| NC(=O)c1ccc(NC(=O)COC(=O)c2ccc([N+](=O)[O-])cc2)cc1 | 11.3% | – |
| O=C(c1ccc2nc(N3CCOCC3)sc2c1)N1CCN(c2ccc(Cl)cc2)CC1 | -24.6% | – |
| Cc1ccc(NC(=O)CN(C)C(=O)c2ccc(Cl)c(S(=O)(=O)NCc3ccco3)c2)cc1 | -9.16% | – |
| Cc1ccc(OCCNC(=O)CNC(=O)c2ccc(C)c(C)c2)cc1 | 5.27% | – |

| SMILES | activity change, negative = inhibition | Potency |
| --- | --- | --- |
| CN(CC(=O)Nc1ccc(F)cc1)CC(=O)N1CCCCC1 | -1.19% | – |
| COc1cccc(COC(=O)C2CCN(S(=O)(=O)c3cccs3)CC2)c1OC | 1.34% | – |
| CCCCNC(=O)CSc1nc2n[nH]c(C)c2c(=N)n1-c1cccc(Cl)c1C | – | 15.8 µM (active) |
| COc1ccc(C(C(=O)NC2CCCCC2)N(C(=O)CCl)c2ccccc2Cl)cc1 (configuration not stated) | – | 2.82 µM (active) |
| Cc1ccc(NC(=O)c2ccccn2)cc1S(=O)(=O)N1CCOCC1 | -0.0506% | – |
| CN(C(=O)COC(=O)Cc1ccccc1[N+](=O)[O-])C1CCS(=O)(=O)C1 (configuration not stated) | 13.9% | – |
| Cc1ccc(S(=O)(=O)Nc2nc(CN3CCOCC3)nc3sc(C)c(C)c23)cc1 | 14.3% | – |
| COc1ccc(NC(=O)CN(C)C(=O)/C=C/c2cn(Cc3ccccc3)nc2-c2cccnc2)cc1 | 3.26% | – |
| COc1ccc(C(=O)COC(=O)c2c(C)noc2C)cc1Cl | -8.16% | – |
| CCN(C(=O)COC(=O)c1c(C)nn(-c2ccccc2)c1Cl)c1c(N)n(Cc2ccccc2)c(=O)[nH]c1=O | -29.1% | – |
| O=C(COC(=O)c1c2c(nc3ccccc13)/C(=C\c1cccs1)CCC2)Nc1ccccc1Cl | – | 4.47 µM (active) and 2.51 µM (active) |
| O=C(c1ccccc1)c1ccc(C(=O)N2CCN(c3ccccc3)CC2)cc1 | -4.67% | – |
| CCOc1cc(C(=O)Nc2ccc(S(=O)(=O)Nc3cnc4ccccc4n3)cc2)cc(OCC)c1OCC | 2.89% | – |
| O=Cc1cn(Cc2ccccc2)nc1-c1cccnc1 | 5.66% | – |
| Cc1ccc(C)c(N2CCN(C(=O)CCc3nc4ccccc4[nH]3)CC2)c1 | 3.71% [at 8.37 µM] | – |
| COC(=O)c1nc(NC(=O)c2ccc(C(C)(C)C)cc2)n[nH]1 | 17.8% | – |
| Oc1c(Cl)cc(Cl)c(Cl)c1Cc1c(O)c(Cl)cc(Cl)c1Cl | -0.125% [at 8.37 µM] | 8.91 µM (active) |
| O=C(c1cccc(S(=O)(=O)N2CCCCCC2)c1)N1CCN(Cc2ccccc2)CC1 | -17.4% | – |
| CCN(C(=O)CSc1ncnc2sccc12)c1c(N)n(Cc2ccccc2)c(=O)[nH]c1=O | 5.2% | – |
| COc1ccc(Cl)cc1NC(=O)COc1ccc2c(c1)OCO2 | -5.11% | – |
| CCCN(CC(=O)Nc1ccccc1C)C(=O)c1ccc(OCC(=O)N2CCOCC2)c(OCC)c1 | -8.77% | – |
| O=C(c1ccc2c(c1)N(Cc1ccc(F)cc1)C(=O)c1ccccc1S2(=O)=O)N1CCN(c2ccccn2)CC1 | – | 25.1 µM (active) |
| CCCOc1ccc(C(=O)C(CCC(CNCC)C(=O)c2ccc(OCCC)cc2)CNCC)cc1 (configuration not stated) | – | 5.01 µM (active) |
